Assay outcomes: PubChem, National Center for Advancing Translational Sciences (NCATS)
An excerpt weighted towards active compounds, which were near 18% of everything screened.
IL1B secr inh – qHTS for Inhibitors of Inflammasome Signaling: IL-1-beta AlphaLISA Primary Screen; THP-1 LPS/ATP IL-1B secretion, AlphaLISA, 16 h; hits give low values; activity change, % at 57.5 µM; AID 743279, 2014; 360,000 compounds, 4.7% hits; in the data active means activity change below about -50%; inconclusive means mostly about -30% to -49%; further: on the % scale 0 is the no-effect control and ±100 the full control effect
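Secreted IL-1B measured by AlphaLISA bead assay after 16 h compound exposure of THP-1 cells; compounds (final up to 57.5 uM) added 1 h before LPS (250 ng/mL) and ATP (1.25 mM) stimulation; lower signal means less secretion.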
TGFb inhibitor – qHTS for Inhibitors of TGF-b; 410,000 compounds, 1.2% hits; Potency, µM (series often up to 46.1 µM), for inactives: top-dose activity, negative = inhibition, usual class: inhibitors; AID 588855, 2011; HepG2 CAGA-GFP TGF-b/SMAD3 reporter, GFP fluorescence, 18 h; TGF-beta stimulated, 500 pg/mL final; further: potency means the concentration at half of the fitted maximal effect; on the % scale 0 is the no-effect control and ±100 the full control effect; nearly all actives have a fitted effect of over 65% in size
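Read-out: total well GFP (ex488/em500-530) summed from mean per-cell fluorescence. Cells: HEPG2 CAGA-GFP, 1% FBS DMEM, 18 h at 37 degrees C with 500 pg/mL final TGF-beta. Unstimulated wells served as the full-inhibition control; stimulated DMSO wells = 0%.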
HepG2 viability – qHTS for Inhibitors of TGF-b: Cytotox Counterscreen | HepG2 CAGA-GFP viability, ATP luminescence, 18 h | Potency, µM (top dose mostly 46.1 µM), for inactives: at the top dose activity change, negative = cytotoxicity, usual class: cytotoxic | 410,000 compounds, 0.76% hits | AID 588856, 2011; further: potency means the concentration at half of the fitted maximal effect
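CellTiter-Glo luminescence gave cytotoxicity after 18 hours at 37 degrees C. The cells were HepG2 CAGA-GFP in 1% FBS DMEM, stimulated with 500 pg/mL TGF-beta after compound addition. %Activity was normalised to no-cell wells (complete cell-killing) and DMSO (no toxicity), and curves were fitted and classified.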
DT40 TDP1 no CPT – qHTS for Inhibitors of human tyrosyl-DNA phosphodiesterase 1 (TDP1): qHTS in cells in absence of CPT; DT40 Tdp1-/- hTDP1 cells, no CPT, ATP luminescence, 48 h; Potency, µM (titrated, usually from 46.2 µM), for inactives: at the top dose activity change, negative = growth inhibition, hits mostly inhibitors; 420,000 compounds, 15% hits; AID 686978, 2013; further: potency means the concentration at half of the fitted maximal effect; on the % scale 0 is the no-effect control and ±100 the full control effect; nearly all actives have a fitted effect of over 55% in size
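Camptothecin absent (DMSO only). Human TDP1-complemented DT40 knockout cells, 400 cells/well, 37 °C for minimum 48 hr; ATP measured via CellTiter-Glo, 30 min dark incubation, luminescence.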
TDP1 cell CPT – qHTS for Inhibitors of human tyrosyl-DNA phosphodiesterase 1 (TDP1): qHTS in cells in presence of CPT. AID 686979, 2013. Potency, µM (series often up to 46.2 µM), without a hit: at the top dose activity change, negative = growth inhibition, actives largely listed as inhibitors. 420,000 compounds, 12% hits. chicken DT40 Tdp1-/-;hTDP1 cells + 20 nM CPT, ATP luminescence, 48 h; further: potency means the concentration at half of the fitted maximal effect; on the % scale 0 is the no-effect control and ±100 the full control effect; nearly all actives have a fitted effect of over 55% in size
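Cell growth measured by CellTiter-Glo luminescence after a minimum 48 h, 37 C compound exposure with 20 nM CPT in Tdp1-knockout DT40 cells stably expressing hTDP1, seeded 400/well; qHTS titration format.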
TDP1 block – qHTS Assay for Inhibitors of Tyrosyl-DNA Phosphodiesterase (TDP1) | 350,000 compounds, 0.28% hits | Potency, µM (series often up to 130 µM), for inactives: top-dose activity change, negative = inhibition, actives largely listed as inhibitors | AID 485290, 2010 | recombinant TDP1, AlphaScreen DNA substrate cleavage | Tyrosyl-DNA phosphodiesterase 1 (Homo sapiens), Q9NUW8; further: potency means the concentration at half of the fitted maximal effect; on the % scale 0 is the no-effect control and ±100 the full control effect; nearly all actives have a fitted effect of over 40% in size
Target sequence (Q9NUW8 whole entry, looked up): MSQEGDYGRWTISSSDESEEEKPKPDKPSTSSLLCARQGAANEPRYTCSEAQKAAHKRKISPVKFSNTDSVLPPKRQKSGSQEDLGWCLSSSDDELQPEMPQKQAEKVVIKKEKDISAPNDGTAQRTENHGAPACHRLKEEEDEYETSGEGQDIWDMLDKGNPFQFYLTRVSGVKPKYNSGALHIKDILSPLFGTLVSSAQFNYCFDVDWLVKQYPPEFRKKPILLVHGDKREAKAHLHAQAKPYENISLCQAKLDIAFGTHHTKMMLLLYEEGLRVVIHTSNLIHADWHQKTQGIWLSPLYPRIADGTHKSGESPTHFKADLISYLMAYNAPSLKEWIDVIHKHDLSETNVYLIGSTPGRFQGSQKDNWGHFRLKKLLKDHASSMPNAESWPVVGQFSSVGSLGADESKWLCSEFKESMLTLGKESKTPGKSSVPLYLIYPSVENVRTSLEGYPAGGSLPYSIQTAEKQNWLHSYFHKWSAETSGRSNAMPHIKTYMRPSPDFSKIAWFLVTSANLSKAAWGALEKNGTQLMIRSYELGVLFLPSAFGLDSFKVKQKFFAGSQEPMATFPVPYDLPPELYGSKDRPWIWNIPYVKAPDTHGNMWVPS
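Tdp1 1 nM final; 15 min RT w/ cpd; substrate 15 nM, 5 min; beads 10 ug/ml, 10 min; AlphaScreen read. Neg ctrl: no enzyme.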
An asterisk follows results filed as active; u = inconclusive; x = no result given; [ ] = dose if it differs, or a comment. Unless noted, the call rests on the fitted dose curve; in most records, active means well fitted curve in the direction sought with a large enough effect; inconclusive means small, poorly fitted or top-dose-only effect, or another doubt; inactive means no such curve, though single readings can be large; an effect the other way counts as inactive or inconclusive.

SMILES	IL1B secr inh	TGFb inhibitor	HepG2 viability	DT40 TDP1 no CPT	TDP1 cell CPT	TDP1 block
CCOc1ccc(CN2C(=O)c3ccccc3Sc3ccc(C(=O)NCc4ccco4)cc32)cc1	x	-13%	-6%	-24%	-25%	2%
CN1C(=O)C(C)(C)c2cc(S(=O)(=O)N3CCCC(C(=O)Nc4ccc(Cl)cc4)C3)ccc21 (stereo not drawn)	-12	u	-31%	18µM*	u	x
O=C(CNC(=O)c1ccccc1C(F)(F)F)N/N=C/c1cccs1	1	37%	28%	-11%	0%	2%
Cc1cccc(CNc2nc(-c3ccoc3)nc3ccccc23)c1	x	x	x	21µM*	u	u
Cc1ccc(NC(=S)c2ccncc2)c(C)c1	-26	-10%	-15%	-10%	2%	1%
O=C(CCCc1c[nH]c2ccccc12)NCCc1c[nH]c2ccccc12	u	-4%	-16%	16µM*	u	-4%
CCCCC/C=C\C\C=C/C=C/C=C/[C@@H](SC[C@H](NC(=O)CC[C@H](N)C(=O)O)C(=O)NCC(=O)O)[C@@H](O)CCCC(=O)O	x	x	x	4%[0.628 µM]	13%[0.628 µM]	0%
Cc1ccc(NC(=O)c2nnn(-c3cccc(C(F)(F)F)c3)c2N)cc1	-5	9%	-13%	-24%	2%	8%
COc1ccccc1/C=C/C(=O)NCCC1=CCCCC1	-50*	10%	-2%	-25%	-28%	-3%
COc1ccccc1-c1cc2c(c(OC)c1)OCCN(C(=O)Cn1nc(-c3ccccc3)c3ccccc3c1=O)C2	x	x	x	-23%	23%[9.04 µM]	x
Cc1cc(Br)ccc1NC(=O)CCSc1ccccc1	-4	0%	-23%	-12%	-9%	-2%
CSCCC(C(=O)NC1CCCC1)n1c(C2CCCC2)nc2ccccc21 (stereo not drawn)	-88*	x	x	u	u	x
O=C(NCc1nnc2n1CCN(Cc1ccccc1C(F)(F)F)CC2)c1ccncc1	x	x	x	-7%	-22%	x
CCN1CCN(c2ccc(NC(=O)CCc3c(C)nc4c(-c5ccc(F)cc5)c(C)nn4c3C)cc2)CC1	u	-24%	-30%	5.8µM*	10µM*	0%
CCOC(=O)/C(Sc1nc(-c2ccccc2)cc(-c2ccccc2)c1C#N)=C(\C)O	-19	17%	0%	29µM*	-23%	x
O=C(c1ccc2c(c1)OCCO2)C1CCN(C(=O)Nc2ccc(F)cc2)CC1	15	-17%	-55%	18µM*	u	x
COc1ccccc1CNc1ccc2c(c1)CCC2	-60*	1%	-16%	10µM*	4.6µM*	x
COc1ccc2cc(C(=O)NCc3ccc4c(c3)CCN4C(=O)c3ccc(F)cc3)[nH]c2c1	x	53%	9%	18µM*	21µM*	0%
CC(C)n1c(/N=C/c2c[nH]c3ccccc23)nc2ccccc21	0	u	-82%	-26%	u	6%
Cc1ccc2nc(Nc3ccc(C)c(Cl)c3)c3nncn3c2c1	28	-25%	-21%	u	u	x
Cc1c(C(=O)N(C)C2CCCCC2)sc2ncnc(N3CCN(c4ccccc4)CC3)c12	-16	u	-32%	15µM*	13µM*	4%
CS(=O)(=O)Nc1ccccc1C(=O)NCCSc1ccc(Cl)cc1	17	u	-25%	u	u	x
